PAFAH1B2 FP inh – PAFAH1B2 enzyme inhibitors, primary screen, biochemical, fluorescence polarization, human; Platelet-activating factor acetylhydrolase IB subunit alpha2 (Homo sapiens), P68402; inhibition, % at 3.39 µM; 1.2% of 340,000 active; recombinant PAFAH1B2, FP-rhodamine activity probe; AID 492953, 2010;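 active = inhibition above the mean of all tested compounds plus 3 SD, cut at about 24% in these data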;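 note: 0% = enzyme with DMSO and 100% = wells lacking PAFAH1B2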
Target sequence (P68402 whole entry, looked up): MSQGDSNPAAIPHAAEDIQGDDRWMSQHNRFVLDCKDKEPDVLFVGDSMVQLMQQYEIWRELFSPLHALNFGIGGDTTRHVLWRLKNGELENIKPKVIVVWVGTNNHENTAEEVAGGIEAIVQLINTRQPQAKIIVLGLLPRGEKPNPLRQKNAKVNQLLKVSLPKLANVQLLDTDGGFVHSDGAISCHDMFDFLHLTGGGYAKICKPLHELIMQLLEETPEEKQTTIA
PAFAH1B3 FP inh – PAFAH1B3 enzyme inhibitors, primary screen, biochemical, fluorescence polarization, human | Platelet-activating factor acetylhydrolase IB subunit alpha1 (Homo sapiens), Q15102 | inhibition, % at 3.39 µM | recombinant PAFAH1B3, FP-rhodamine probe | 0.28% of 340,000 active | AID 492972, 2010;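 active = inhibition above the screen-wide average of all tested compounds plus 3 SD, cut at about 25% in these data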;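 note: 0% = enzyme with DMSO only and 100% = wells lacking PAFAH1B3 protein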
PAFAH2 inh – PAFAH2 enzyme inhibitors, primary screen, biochemical, fluorescence polarization, human; Platelet-activating factor acetylhydrolase 2, cytoplasmic (Homo sapiens), Q99487; recombinant PAFAH2, FP-rhodamine activity probe; 0.99% of 340,000 active; inhibition, % at 3.39 µM;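 active = inhibition above the mean over all tested compounds plus 3 SD, cut at about 30% in these data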;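 note: inhibitors block probe labeling of enzyme so polarization drops; 0% = enzyme with DMSO and 100% = wells lacking PAFAH2 protein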
PP1 counter – PP1-alpha phosphatase inhibitors, primary screen, counter-screen for PP5 inhibitor project, biochemical, fluorescence, OMFP substrate, single point; Serine/threonine-protein phosphatase PP1-alpha catalytic subunit (Homo sapiens), P62136; purified PP1alpha; inhibition, % at 6.7 µM; 0.9% of 320,000 active; AID 2235, 2010;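 active = inhibition above the mean inhibition of all tested compounds plus 3 SD, computed separately for each screening campaign, cut at about 15% in these data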
Target sequence (P62136 whole entry, looked up): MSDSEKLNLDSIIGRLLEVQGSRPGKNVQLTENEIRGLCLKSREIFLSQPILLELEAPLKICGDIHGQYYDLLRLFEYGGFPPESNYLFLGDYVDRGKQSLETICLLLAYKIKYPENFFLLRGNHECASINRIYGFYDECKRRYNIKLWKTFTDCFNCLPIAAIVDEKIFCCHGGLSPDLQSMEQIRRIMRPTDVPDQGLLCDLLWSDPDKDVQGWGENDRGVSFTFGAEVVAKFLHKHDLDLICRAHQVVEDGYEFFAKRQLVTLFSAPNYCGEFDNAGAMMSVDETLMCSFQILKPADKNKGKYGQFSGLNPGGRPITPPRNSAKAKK
PP5 inh – PP5 phosphatase inhibitors, primary screen, biochemical, fluorescence; 0.18% of 320,000 active; inhibition, % at 6.7 µM; AID 1987, 2009; purified PP5c, OMFP substrate fluorescence;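 active = inhibition above the campaign's mean inhibition across all tested compounds plus 3 SD, cut at about 9.5% in these data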;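 note: 0% = DMSO only and 100% = 100 µM cantharidin control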
pPAFAH inh – pPAFAH enzyme inhibitors, primary screen, biochemical, fluorescence polarization, human. Platelet-activating factor acetylhydrolase (Homo sapiens), Q13093. 1.5% of 330,000 active. recombinant pPAFAH, FP-rhodamine probe fluorescence polarization. inhibition, % at 3.39 µM. AID 463082, 2010;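 active = inhibition above the mean inhibition across the screen plus 3 SD, cut at about 25% in these data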;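 note: inhibitors block binding of the rhodamine activity-based probe so polarization drops; 0% = enzyme with DMSO and 100% = wells lacking pPAFAH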
pPAFAH confirm – pPAFAH (PLA2G7) enzyme inhibitors, confirmation, biochemical, fluorescence polarization, human. shares compounds with pPAFAH inh. recombinant pPAFAH, FP-Rh probe fluorescence polarization. inhibition, % at 3.39 µM. 72% of 2,300 active;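 active = mean inhibition of the triplicate above the hit cutoff set for the earlier primary screen, cut at about 25% in these data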;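 note: 0% = enzyme with DMSO and 100% = wells lacking pPAFAH enzyme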
PAFAH2 FP conf – PAFAH2 enzyme inhibitors, confirmation, biochemical, fluorescence polarization, human; inhibition, % at 3.39 µM; shares compounds with PAFAH2 inh; recombinant PAFAH2, FP-rhodamine activity probe; 65% of 2,300 active;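 active = mean inhibition over three repeats above a set limit taken from the earlier primary screen, cut at about 30% in these data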;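 note: inhibitor blocks binding of rhodamine activity probe so polarization falls; 0% = enzyme with DMSO and 100% = wells lacking PAFAH2 protein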
The depositor's hits bear a star; / = no result shown. The list is not random: actives were taken first. Their share in the collection is about 3.4%.

SMILES | PAFAH1B2 FP inh | PAFAH1B3 FP inh | PAFAH2 inh | PP1 counter | PP5 inh | pPAFAH inh | PAFAH2 FP conf | others
O=C(O)C1C(C(=O)O)C2(Cl)C(Cl)=C(Cl)C1(Cl)C2(Cl)Cl (stereo unspecified) | 6.3 | 4.1 | 27.6 | -4.0 | 0.1 | -2.1 | /
COc1ccc(C(O)P(=O)(Oc2ccccc2)Oc2ccccc2)cc1 (stereo unspecified) | -0.9 | 4.6 | 33.4* | 1.4 | 0.3 | -2.0 | 18.3
COc1cc2cc(C(=O)N3CC(COS(C)(=O)=O)c4ccc(O)cc43)[nH]c2c(OC)c1OC (stereo unspecified) | 12.1 | 10.1 | 9.6 | / | / | / | /
O=P(Oc1ccccc1)(Oc1ccccc1)C(O)c1ccc(Cl)cc1 (stereo unspecified) | 1.9 | 2.6 | 13.9 | 7.0 | 2.0 | 7.5 | /
Cc1ccc(S(=O)(=O)Cc2ccc(C(=O)N3CCC4(CC3)OCCO4)o2)cc1 | 5.0 | 5.1 | 10.7 | -5.2 | 9.4 | 0.0 | /
CC(C)(C)N1CC(C(=O)c2ccccc2)C1c1ccccc1 (stereo unspecified) | -1.4 | -2.2 | -4.8 | / | / | / | /
C=CCOC(=O)C1C(C(=O)O)C2(Cl)C(Cl)=C(Cl)C1(Cl)C2(Cl)Cl (stereo unspecified) | 20.7 | 8.4 | 31.3* | / | / | / | 21.4
CC(C)N1CCN(Cc2cccc([N+](=O)[O-])c2)CC1 | 9.2 | 5.0 | 117.5* | -6.8 | 1.2 | 5.8 | 4.6
C[C@]12CCC3C(CC[C@@H]4[C@H]5O[C@H]5CC[C@]34C)C1CC[C@@H]2O (stereo partly specified) | 2.8 | 17.5 | -3.3 | / | / | / | /
Cn1cc(C(=O)OCC(=O)NC2(C#N)CCCC2)c2ccccc21 | 0.2 | 3.2 | 65.3* | -2.4 | 2.6 | 9.6 | 49.2*
C=CCN1C(=O)/C(=C/c2cc(C)n(-c3cccnc3)c2C)C(=O)NC1=S | 8.0 | -0.9 | 30.9* | -3.3 | -0.6 | 7.2 | 10.1
Cc1ccc(-n2c(C)cc(/C=C3/C(=O)NC(=O)N(Cc4ccco4)C3=O)c2C)cc1 | -2.9 | 0.5 | 6.1 | 4.7 | 0.0 | 11.3 | /
CC(C)(C)n1cccc1/C=C1\C(=O)NC(=O)N(c2ccccc2)C1=O | 8.8 | -2.4 | 50.1* | -0.8 | 2.5 | 2.1 | 44.1*
COC(=O)C1=C(c2cccc(OCc3ccccc3)c2)C[C@@H]2CC[C@H]1N2C(=O)NCCc1ccc(F)cc1 | 11.5 | 0.0 | -4.6 | 7.9 | 2.9 | 4.0 | /
CC(N)C(=O)NC1C2C(=C(O)CC(O)C2O)C(=O)OC1(C)C(Cl)Cl (stereo unspecified) | -4.2 | 7.5 | 5.4 | / | / | / | /
Cc1ccc(CS(=O)(=O)Cc2ccc(C(=O)N3CCC4(CC3)OCCO4)o2)cc1 | 3.4 | 1.5 | 12.1 | -2.2 | -0.7 | 40.3* | / | pPAFAH confirm=32.4*
Cc1cc(N(CCCl)CCCl)ccc1C=NNC(=O)Cc1cc(=O)oc2cc(O)ccc12 | 15.0 | 19.9 | -1.8 | / | / | / | /
Cc1ccccc1-n1c(C)cc(/C=C2/C(=O)NC(=O)N(Cc3ccco3)C2=O)c1C | 2.8 | 15.0 | 41.7* | 2.5 | 1.3 | 5.7 | 45.6*
CCC(C)N1C(=O)/C(=C\c2cc3c4c(c2)CCCN4CCC3)C(=O)NC1=S (stereo unspecified) | 10.7 | -4.6 | 36.2* | 3.5 | -1.0 | 3.2 | 20.4
Cc1ccc(-c2cc(-c3ccccc3)cc(-c3ccccc3)[n+]2-c2ccc(C(=O)O)cc2)cc1 | 8.6 | 5.7 | 10.2 | -0.4 | 1.7 | 38.5* | / | pPAFAH confirm=-0.2
Cn1cc(C(=O)OCC(=O)N2CCCCC2)c2ccccc21 | 5.5 | 5.2 | 1.0 | 4.8 | 2.3 | -6.8 | /
Oc1c(Cl)cccc1Cc1cc(Cl)cc(Cl)c1O | 5.0 | 5.8 | 37.4* | / | / | / | 25.2
Cc1cc(C(=O)OCC(=O)Nc2ccc(F)cc2)c(C)n1C1CC1 | 0.0 | 5.3 | 42.8* | -0.9 | 1.2 | 7.4 | 24.6
Cc1ccsc1/C=C1\C(=O)NC(=S)N(C)C1=O | 2.7 | 0.3 | 0.8 | -8.3 | 0.8 | 2.9 | /
Cc1cc(/C=C2\C(=O)NC(=O)N(c3ccc(Cl)cc3)C2=O)c(C)n1-c1sc2c(c1C#N)CCCC2 | 3.2 | 3.8 | 33.5* | 10.7 | 1.7 | 12.7 | 17.5
SMILES | PAFAH1B2 FP inh | PAFAH1B3 FP inh | PAFAH2 inh | PP1 counter | PP5 inh | pPAFAH inh | PAFAH2 FP conf | others
Cc1cc(/C=C2\C(=O)NC(=O)N(Cc3ccccc3Cl)C2=O)c(C)n1-c1ccc(C(=O)O)cc1 | 4.5 | -1.4 | 33.7* | -3.3 | 0.2 | 10.8 | 24.2
Cn1cc(/C=C2\C(=O)NC(=O)N(c3ccccc3)C2=O)c2ccccc21 | 4.9 | 7.3 | 39.3* | 1.2 | -0.5 | -1.4 | 36.0*
COc1ccc(/C=C2\C(=O)NC(=S)N(C)C2=O)cc1C | 2.6 | 3.8 | 35.5* | -2.7 | -1.2 | -0.3 | -0.3
Cc1cc(C(=O)OCC(=O)Nc2cccc(F)c2)c(C)n1C1CC1 | 1.4 | 8.9 | 65.1* | 13.9 | 3.5 | 5.8 | 51.0*
O=C1NC(=O)C(=Cc2c(Cl)cccc2Cl)C(=O)N1 | 3.1 | 7.8 | -0.6 | / | / | / | /
COc1cc(/C=C2\C(=O)NC(=O)N(c3ccccc3)C2=O)cc(OC)c1O | 4.5 | 10.3 | -1.3 | 12.7 | 3.7 | 2.6 | /
COc1ccccc1NC(=O)COC(=O)c1cc(C)n(C2CC2)c1C | 2.1 | 2.1 | 4.4 | / | / | 3.3 | /
Cn1cc(C(=O)OCC(=O)NC2(C#N)CCCCC2)c2ccccc21 | 5.9 | 6.0 | 80.7* | / | / | / | 80.6*
Cc1cc(OCC(=O)N2C[C@H]3C[C@@H](C2)c2cccc(=O)n2C3)c2c(C)cc(=O)oc2c1 | -0.2 | 5.8 | 38.3* | -1.9 | 1.0 | 4.9 | -2.6
CCc1cc(=O)oc2cc(OCC(=O)N3C[C@H]4C[C@@H](C3)c3cccc(=O)n3C4)c(Cl)cc12 | 4.0 | 8.3 | 6.3 | 1.8 | 4.9 | 1.2 | /
O=C(CN1CCN(C(=O)COc2cccc(F)c2)CC1)Nc1ccc(Cl)c(C(F)(F)F)c1 | 0.8 | 7.5 | 5.9 | 3.5 | 5.2 | -0.7 | /
CCC(C)N1C(=O)/C(=C\c2ccc(N3CCCCCC3)cc2)C(=O)NC1=S (stereo unspecified) | -9.0 | -27.6 | -0.1 | -1.9 | 1.4 | 3.5 | /
Cn1c(=O)c2c(nc(-c3ccc(N(CCCl)CCCl)cc3)n2C)n(C)c1=O | 5.0 | 3.6 | 2.4 | / | / | / | /
Cc1cc(C=C2C(=O)NC(=S)NC2=O)c(C)n1C1CCCC1 | 12.0 | 10.5 | 34.0* | 5.8 | 0.0 | 9.7 | 15.0
